From PubChem BioAssay (EPA / NIEHS) come the findings set out here.

Experiment [1] is described as follows: CEETOX_H295R_OHPREG_noMTC: CeeTox H295R High-throughput Steroidogenesis Assay for OH-Pregnenolone (OHPREG), maximum tolerated concentration (MTC) filtered results only (AID 2283912; active = hit-call score of the fitted dose curve at least 0.9, where 1 is the maximum; inactive = score below 0.9). Conditions: actives raise or lower the signal. Summed up:
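H295R cells prestimulated 48 h with 10 uM forskolin, then exposed 48 h to compound (0.1% DMSO). 17alpha-hydroxypregnenolone in medium measured by MTBE extraction and HPLC-MS/MS; bidirectional fit vs DMSO, concentrations not MTT/MTC-filtered.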

A short description of experiment [2]: CEETOX_H295R_OHPROG_noMTC: CeeTox H295R High-throughput Steroidogenesis Assay for OH-Progesterone (OHPROG), maximum tolerated concentration (MTC) filtered results only (AID 2283914; active = hit-call score of the fitted dose curve at least 0.9, where 1 is the maximum; inactive = score below 0.9). The note with it: actives raise or lower the signal. In outline: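 H295R cells prestimulated 48 h with 10 uM forskolin, then exposed 48 h to chemical (0.1% DMSO final). 17alpha-hydroxyprogesterone in medium quantified by HPLC-MS/MS after MTBE extraction; bidirectional fitting versus DMSO, concentrations not MTC-filtered.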

Experiment [3] can be described thus: CEETOX_H295R_CORTISOL_noMTC: CeeTox H295R High-throughput Steroidogenesis Assay for Cortisol, maximum tolerated concentration (MTC) filtered results only (AID 2283916; active = hit-call score of the fitted dose curve at least 0.9, where 1 is the maximum; inactive = score below 0.9). The note with it: actives raise or lower the signal. Summed up: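 H295R human adrenal cells prestimulated 48 h with 10 uM forskolin, then exposed 48 h to chemical in 0.1% DMSO; cortisol in medium quantified by HPLC-MS/MS; bidirectional fit vs DMSO baseline, concentrations not MTT-filtered for MTC.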

Experiment [4] in a line: CEETOX_H295R_CORTIC_noMTC: CeeTox H295R High-throughput Steroidogenesis Assay for Corticosterone (CORTIC), maximum tolerated concentration (MTC) filtered results only (AID 2283917; active = hit-call score of the fitted dose curve at least 0.9, where 1 is the maximum; inactive = score below 0.9). Conditions: actives raise or lower the signal. Summed up: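 H295R adrenal cells pre-stimulated 48 h with 10 uM forskolin, then exposed 48 h to chemical in 0.1% DMSO; corticosterone in medium quantified by HPLC-MS/MS, fitted bidirectionally versus DMSO without MTT-based concentration filtering.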

The nature of experiment [5]: CEETOX_H295R_DOC_noMTC: CeeTox H295R High-throughput Steroidogenesis Assay for DOC, maximum tolerated concentration (MTC) filtered results only (AID 2283918; active = hit-call score of the fitted dose curve at least 0.9, where 1 is the maximum; inactive = score below 0.9). The note with it: actives raise or lower the signal. Summed up:
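H295R cells prestimulated 48 h with 10 uM forskolin, then exposed 48 h to chemical in 0.1% DMSO. 11-Deoxycorticosterone in medium measured by MTBE extraction and HPLC-MS/MS; bidirectional fit vs DMSO, no MTC filter.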

Experiment [6] in a line: CEETOX_H295R_PROG_noMTC: CeeTox H295R High-throughput Steroidogenesis Assay for Progesterone (PROG), maximum tolerated concentration (MTC) filtered results only (AID 2283920; active = hit-call score of the fitted dose curve at least 0.9, where 1 is the maximum; inactive = score below 0.9). The note with it: actives raise or lower the signal. In outline: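 H295R cells, prestimulated 48 h with 10 uM forskolin, exposed 48 h to chemical in 0.1% DMSO. Medium progesterone quantified by MTBE extraction and HPLC-MS/MS; bidirectional fit versus DMSO, concentrations not MTT-filtered.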

The target of experiment [7] is Thyroid hormone receptor alpha (Rattus norvegicus) + Thyroid hormone receptor beta (Rattus norvegicus) (UniProt P18113+P63059). Description: TOX21_TR_LUC_GH3_Agonist_Followup: Tox21 GH3 Thyroid Hormone Receptor Agonism Luciferase Follow-Up Assay (AID 2283939). In outline: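 Rat GH3 cells (1,500/well) in serum-free assay medium, treated with 15-point series, 92 uM to 5 nM final, for 24 h at 37C. Luciferase via ONE-Glo luminescence; gain of signal fitted against DMSO, T3 positive control.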
Thyroid hormone receptor alpha (Rattus norvegicus) + Thyroid hormone receptor beta (Rattus norvegicus), sequence (P63059 whole entry, looked up): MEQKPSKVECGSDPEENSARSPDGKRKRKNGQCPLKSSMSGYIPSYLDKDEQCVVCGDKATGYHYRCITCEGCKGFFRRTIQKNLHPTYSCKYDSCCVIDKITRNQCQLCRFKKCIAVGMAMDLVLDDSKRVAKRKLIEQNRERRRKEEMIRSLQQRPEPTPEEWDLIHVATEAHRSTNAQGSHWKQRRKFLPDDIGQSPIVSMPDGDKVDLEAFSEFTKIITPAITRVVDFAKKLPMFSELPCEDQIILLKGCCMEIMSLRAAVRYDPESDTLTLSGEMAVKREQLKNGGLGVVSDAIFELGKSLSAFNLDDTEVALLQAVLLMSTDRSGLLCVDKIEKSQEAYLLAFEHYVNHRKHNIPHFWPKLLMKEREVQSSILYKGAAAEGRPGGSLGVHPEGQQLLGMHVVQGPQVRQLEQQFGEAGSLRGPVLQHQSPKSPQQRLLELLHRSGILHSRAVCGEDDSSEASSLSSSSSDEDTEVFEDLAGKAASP
Thyroid hormone receptor alpha (Rattus norvegicus) + Thyroid hormone receptor beta (Rattus norvegicus), sequence (P18113 whole entry, looked up): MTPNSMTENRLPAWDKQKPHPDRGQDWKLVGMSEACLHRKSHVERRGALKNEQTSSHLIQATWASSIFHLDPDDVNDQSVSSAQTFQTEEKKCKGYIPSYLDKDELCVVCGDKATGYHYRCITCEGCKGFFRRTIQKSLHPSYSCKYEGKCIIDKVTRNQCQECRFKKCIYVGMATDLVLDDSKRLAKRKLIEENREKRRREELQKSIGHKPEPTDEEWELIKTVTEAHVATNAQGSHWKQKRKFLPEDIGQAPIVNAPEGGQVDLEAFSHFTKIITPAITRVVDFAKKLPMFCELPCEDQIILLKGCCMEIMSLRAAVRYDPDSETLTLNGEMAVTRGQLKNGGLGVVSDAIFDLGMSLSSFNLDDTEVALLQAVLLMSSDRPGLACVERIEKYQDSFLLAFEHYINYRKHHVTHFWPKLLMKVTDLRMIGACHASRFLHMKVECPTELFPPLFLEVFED

For a further experiment, the target named is THRA (gene 7067) (UniProt P10827). Description: TOX21_TRA_COA_Agonist_Followup_ratio: Tox21 Thyroid Hormone Receptor alpha Agonism through Coactivator Recruitment Follow-Up Assay, Ratio (AID 2283948; active = hit-call score of the fitted dose curve at least 0.9, where 1 is the maximum; inactive = score below 0.9). In outline: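 Read-out is the 520/495 nm emission ratio (ex 340 nm), scaled between DMSO-only wells as 0% and T3 wells as 100%. It reflects fluorescein-SRC-2 peptide recruitment to GST-TRα LBD detected via terbium anti-GST antibody.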
THRA (gene 7067), sequence (P10827 whole entry, looked up, the tested form may be a part): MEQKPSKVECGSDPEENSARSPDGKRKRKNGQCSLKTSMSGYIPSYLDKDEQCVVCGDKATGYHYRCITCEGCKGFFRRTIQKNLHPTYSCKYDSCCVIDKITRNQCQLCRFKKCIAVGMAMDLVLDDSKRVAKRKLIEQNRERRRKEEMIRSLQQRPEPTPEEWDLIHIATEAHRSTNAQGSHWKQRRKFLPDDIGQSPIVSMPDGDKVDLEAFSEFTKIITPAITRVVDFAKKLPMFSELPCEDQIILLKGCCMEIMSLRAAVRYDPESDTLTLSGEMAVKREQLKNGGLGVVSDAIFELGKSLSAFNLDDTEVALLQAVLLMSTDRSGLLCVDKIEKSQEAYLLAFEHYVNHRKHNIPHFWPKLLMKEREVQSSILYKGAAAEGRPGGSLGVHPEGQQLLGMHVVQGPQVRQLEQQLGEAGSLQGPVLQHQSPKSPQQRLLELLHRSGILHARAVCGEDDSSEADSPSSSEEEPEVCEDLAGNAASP

A short description of experiment [8]: CEETOX_H295R_ANDR_noMTC: CeeTox H295R High-throughput Steroidogenesis Assay for Androstenedione (ANDR), maximum tolerated concentration (MTC) filtered results only (AID 2283915; active = hit-call score of the fitted dose curve at least 0.9, where 1 is the maximum; inactive = score below 0.9). The note with it: actives raise or lower the signal. In outline: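 H295R cells, passage 10 or below, prestimulated 48 h with 10 uM forskolin, then exposed 48 h to chemical in 0.1% DMSO. Medium androstenedione extracted with MTBE, quantified by HPLC-MS/MS; concentrations not MTC-filtered; bidirectional fit versus DMSO.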

A short description of experiment [9]: CEETOX_H295R_ESTRADIOL_noMTC: CeeTox H295R High-throughput Steroidogenesis Assay for Estradiol, maximum tolerated concentration (MTC) filtered results only (AID 2283919; active = hit-call score of the fitted dose curve at least 0.9, where 1 is the maximum; inactive = score below 0.9). The note with it: actives raise or lower the signal. Summed up:
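H295R human adrenal cells pre-stimulated 48 h with 10 uM forskolin, then exposed 48 h to chemical (0.1% DMSO final). Estradiol in medium measured by HPLC-MS/MS after MTBE extraction and dansyl derivatization; bidirectional fit versus DMSO, concentrations not MTT-filtered.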

The nature of experiment [10]: CEETOX_H295R_ESTRONE_noMTC: CeeTox H295R High-throughput Steroidogenesis Assay for Estrone, maximum tolerated concentration (MTC) filtered results only (AID 2283921; active = hit-call score of the fitted dose curve at least 0.9, where 1 is the maximum; inactive = score below 0.9). The note with it: actives raise or lower the signal. Summed up: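 H295R cells prestimulated 48 h with 10 uM forskolin, then exposed 48 h to chemical in 0.1% DMSO; medium estrone measured by HPLC-MS/MS after MTBE extraction and dansyl derivatization, fitted bidirectionally versus DMSO without MTT-based MTC filtering.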

A short description of experiment [11]: CEETOX_H295R_TESTO_noMTC: CeeTox H295R High-throughput Steroidogenesis Assay for Testosterone (TESTO), maximum tolerated concentration (MTC) filtered results only (AID 2283924; active = hit-call score of the fitted dose curve at least 0.9, where 1 is the maximum; inactive = score below 0.9). The note with it: actives raise or lower the signal. Summed up: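 H295R cells prestimulated 48 h with 10 uM forskolin, then exposed 48 h to chemicals in 0.1% DMSO final. Testosterone in medium quantified by MTBE extraction and HPLC-MS/MS; bidirectional fit versus DMSO, concentrations […] filtered by MTT-based maximum tolerated concentration.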

Experiment [12] has as its target PGR (gene 5241) (UniProt P06401). The experiment is described as follows: TOX21_PR_BLA_Followup_Antagonist_ratio: Tox21 HEK293 Progesterone Receptor (PR) Antagonism Beta-lactamase Follow-Up Assay, Ratio (AID 2283934). Summed up: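 Antagonist mode used 1 nM R5020 (final) as agonist on a beta-lactamase reporter line in HEK293T cells. Activity was taken from the substrate cleavage ratio after 16 hr exposure.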

Experiment [13] in a line: TOX21_PR_BLA_Followup_Agonist_viability: Viability Assessment in the Tox21 HEK293 Progesterone Receptor (PR) Agonism Beta-lactamase Follow-Up Assay (AID 2283935).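 Also: signal loss means lower viability so actives are cytotoxic.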 In outline:
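Multiplexed viability counter-screen: ATP-coupled luciferase signal measured after 30 min at room temperature, following 16 hr compound treatment of PR-UAS-bla HEK293T cells grown in charcoal-stripped serum.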

A short description of experiment [14]: TOX21_PR_BLA_Followup_Antagonist_viability: Viability Assessment in the Tox21 HEK293 Progesterone Receptor (PR) Antagonism Beta-lactamase Follow-Up Assay (AID 2283936).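 Also: hits lower the luminescence signal meaning cytotoxicity.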 In outline:
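PR-UAS-bla HEK293T cells (3,000/well, 2% charcoal-stripped FBS) given compound plus R5020 agonist, 16 h at 37C. CellTiter-Glo added after bla read, 30 min at room temperature; luminescence loss indicates cytotoxicity.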

In experiment [15] the target is PGR (gene 5241) (UniProt P06401). The experiment is described as follows: TOX21_PR_LUC_Followup_Agonist: Tox21 HEK293 Progesterone Receptor (PR) Agonism Luciferase Follow-Up Assay (AID 2283937; active = hit-call score of the fitted dose curve at least 0.9, where 1 is the maximum; inactive = score below 0.9). Summed up:
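Agonist mode: reporter cells carrying PR-A and luciferase are treated 16 h with test compounds at 37C. Luciferase induction is measured by luminescence and fitted upward against DMSO.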

Experiment [16] shares this target. Description: TOX21_PR_LUC_Followup_Antagonist: Tox21 HEK293 Progesterone Receptor (PR) Antagonism Luciferase Follow-Up Assay (AID 2283938).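 Also: curve fitted upward as signal gain over DMSO baseline despite antagonist label.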 In outline: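 HEK293-PR-A-luc cells were precultured 5 days in medium with 10% charcoal-stripped FBS, seeded 3,000/well, then exposed to compounds in DMSO for 16 h at 37C. Luciferase was read by ONE-Glo luminescence after 30 min at room temperature.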

The nature of experiment [17]: TOX21_PR_LUC_Followup_Antagonist_viability: Viability Assessment in the Tox21 HEK293 Progesterone Receptor (PR) Antagonism Luciferase Follow-Up Assay (AID 2283940). In outline: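 Cellular ATP, measured with luciferase-coupled CellTiter-Glo, served as the viability endpoint after HEK293-PR-A-luc cells were exposed to test compounds for 16 h at 37C.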
Experiment [18] in a line: TOX21_PR_LUC_Followup_Agonist_viability: Viability Assessment in the Tox21 HEK293 Progesterone Receptor (PR) Agonism Luciferase Follow-Up Assay (AID 2283941).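 Also: loss of signal means cytotoxicity so actives lower viability.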 Summed up: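 Luminescent ATP quantitation (CellTiter-Glo) serves as the read-out; a drop flags cytotoxic compounds. Cells are HEK293-PR-A-luc grown in 10% charcoal-stripped FBS, plated 3,000/well, and exposed to compound for 16 h.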

Experiment [19] concerns the target PGR (gene 5241) (UniProt P06401). Description: TOX21_PR_BLA_Followup_Agonist_ratio: Tox21 HEK293 Progesterone Receptor (PR) Agonism Beta-lactamase Follow-Up Assay, Ratio (AID 2283933). Summed up: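 Agonist-mode follow-up in HEK293T cells carrying a UAS-driven beta-lactamase reporter, grown in 2% charcoal-stripped serum. Compounds act for 16 hr; activity is the ch2/ch1 cleavage ratio, with same-well CellTiter-Glo viability run in parallel.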

Results filed as inconclusive are left out. The source made the active and inactive calls. The calls were made as follows, unless noted: active = hit-call score of the fitted dose curve at least 0.9, where 1 is the maximum; inconclusive = response in the unintended direction; inactive = score below 0.9.

PGR (gene 5241), sequence (P06401 whole entry, looked up): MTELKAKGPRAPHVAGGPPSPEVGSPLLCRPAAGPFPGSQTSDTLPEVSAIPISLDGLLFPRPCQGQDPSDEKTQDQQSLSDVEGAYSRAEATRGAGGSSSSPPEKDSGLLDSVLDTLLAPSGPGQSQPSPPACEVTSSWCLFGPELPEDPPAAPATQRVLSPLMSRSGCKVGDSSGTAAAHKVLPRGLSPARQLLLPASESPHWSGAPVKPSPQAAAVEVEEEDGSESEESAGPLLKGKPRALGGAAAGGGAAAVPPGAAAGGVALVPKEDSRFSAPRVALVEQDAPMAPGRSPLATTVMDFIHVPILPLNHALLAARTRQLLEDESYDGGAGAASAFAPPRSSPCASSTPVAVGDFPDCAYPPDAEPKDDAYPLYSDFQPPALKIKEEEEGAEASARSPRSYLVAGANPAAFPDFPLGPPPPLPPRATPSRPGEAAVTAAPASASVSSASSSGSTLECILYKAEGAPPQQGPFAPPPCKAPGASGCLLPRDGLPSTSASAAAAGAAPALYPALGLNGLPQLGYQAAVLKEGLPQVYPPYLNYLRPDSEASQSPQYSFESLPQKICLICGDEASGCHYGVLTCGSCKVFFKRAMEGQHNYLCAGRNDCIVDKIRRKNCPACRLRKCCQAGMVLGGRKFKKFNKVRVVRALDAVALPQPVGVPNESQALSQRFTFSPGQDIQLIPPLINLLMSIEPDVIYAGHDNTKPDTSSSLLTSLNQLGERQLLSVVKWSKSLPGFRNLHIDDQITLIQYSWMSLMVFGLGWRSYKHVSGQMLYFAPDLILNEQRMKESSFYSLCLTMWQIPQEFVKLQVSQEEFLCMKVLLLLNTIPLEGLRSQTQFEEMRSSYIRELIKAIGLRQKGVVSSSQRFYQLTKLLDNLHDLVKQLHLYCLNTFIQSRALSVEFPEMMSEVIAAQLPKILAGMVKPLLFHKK

Turning to `ClC(Cl)=C(Cl)C(Cl)=C(Cl)Cl`, the compound was called inactive in experiment [1], in experiment [2], in experiment [3], in experiment [4], in experiment [5] and in experiment [6].
`NNC(=S)NN`: the outcome (in experiment [7]; with THRA (gene 7067)) was inactive.
Consider `CC(C)(OO)c1ccccc1`, for which the result in the experiment with THRA (gene 7067) was inactive.
As to `C[C@H]1CCCC(=O)CCC/C=C/c2cc(O)cc(O)c2C(=O)O1`, the result (in experiment [1]; in experiment [9]; in experiment [13]; in experiment [14]; in the experiment with PGR (gene 5241) [15]; with PGR (gene 5241) [16]) was inactive. Moreover, the outcome in experiment [17] and in experiment [18] was inactive. The AC50 – broadly, the concentration at which the activity in the assay is half-maximal – was 2.3 µM (active) in experiment [2]; 77.4 µM (active) in experiment [8]; 3.94 µM (active) in [6]; 36.3 µM (active) in experiment [10]; 82.8 µM (active) in [11]; 14.4 µM (active) with PGR (gene 5241) [12].
`Nc1ccc(-c2ccc(N)c(Cl)c2)cc1Cl`: the AC50 is 5.01 µM (active) in the experiment with PGR (gene 5241) [12] and 6.09 µM (active) in the experiment with PGR (gene 5241) [16]. Moreover, the compound was classed as inactive in experiment [13], in [14], in experiment [17] and in [18].
For `O=C1C2(Cl)C3(Cl)C4(Cl)C(Cl)(Cl)C5(Cl)C3(Cl)C1(Cl)C5(Cl)C24Cl` (configuration not stated), the outcome (with PGR (gene 5241) [19]; in experiment [14]; with PGR (gene 5241) [15]; in experiment [17]; in experiment [18]) was inactive. Also, the AC50 with PGR (gene 5241) [12] was 63 µM (active); in experiment [13], 66.2 µM (active); in the experiment with PGR (gene 5241) [16], 33.8 µM (active).
Take `CC(C)(c1ccccc1)c1ccc(O)c(C(C)(C)c2ccccc2)c1`: the outcome with THRA (gene 7067) was inactive.
Take `CC12CC1(C)C(=O)N(c1cc(Cl)cc(Cl)c1)C2=O` (configuration not stated): the outcome (with PGR (gene 5241) [19]; with PGR (gene 5241) [12]; in experiment [13]; in the experiment with PGR (gene 5241) [15]; with PGR (gene 5241) [16]; in [17]) was inactive. The result in experiment [18] was inactive.
Regarding `CC1(C)CCC(Cc2ccc(Cl)cc2)C1(O)Cn1cncn1` (configuration not stated), the results for the AC50 with PGR (gene 5241) [12] and with PGR (gene 5241) [16] were 16.8 µM (active) and 21.6 µM (active), respectively. The call in experiment [13], in experiment [14], in experiment [17] and in [18] was inactive.
Consider `O=C(OC1CCCCC1)c1ccccc1C(=O)OC1CCCCC1`, for which the AC50 was 2.11 µM (active) in experiment [1], 0.549 µM (active) in [2] and 13.5 µM (active) in experiment [5]. In addition, the outcome in experiment [3], in [4] and in [6] was inactive.
